Reference: PubChem BioAssay AID1159580 (chemical genetic matrix, 2015)
“And” between values parts separate entries of the source, which are not always exact repeats. Identical values can stand only once. About 2,000 (36%) of roughly 5,500 compounds were called active. Roughly 18% stayed inconclusive and do not appear here. Cut-off read from the data, not from the text of the source: active = normalized growth mostly below about 0.91 (no sharp cut-off); inconclusive = no clear call, values can overlap the other calls; inactive = mostly above about 0.92. Some of the results follow.

Assay: chemical genetic growth profiling, strain panel (AID 1159580);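 note: tested at 20 µM; growth read once vehicle control cultures reached saturation at 30 °C; 1 = growth at the plate median or of vehicle wells; lower values mean less growth of the strain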
Details: S. cerevisiae deletion strains, growth OD

Measured: normalized growth

CCCC(=O)Nc1ncnc2c1ncn2C1O[C@@H]2COP(=O)(O)O[C@H]2[C@H]1OC(=O)CCC (stereo not given in full)
inactive: locus YAL013W, strain DEP1, hits give low values 1 | locus YAL021C, strain ccr4, hits give low values 0.981 | locus YAL026C, strain drs2, hits give low values 0.986 | locus YAL030W, strain snc1, hits give low values 0.994 | locus YBL061C, strain skt5, hits give low values 0.97 | locus YBR009C, strain hhf1, hits give low values 0.962 | locus YBR021W, strain FUR4, hits give low values 0.999 | locus YBR023C, strain chs3, hits give low values 0.974 | locus YBR171W, strain sec66, hits give low values 0.971 | locus YBR229C, strain ROT2, hits give low values 1.01 | locus YBR231C, strain swc5, hits give low values 0.995 | locus YBR279W, strain paf1, hits give low values 0.981 | locus YCL011C, strain gbp2, hits give low values 0.958 | locus YCL016C, strain dcc1, hits give low values 0.952 | locus YCL029C, strain bik1, hits give low values 1.02 | locus YCL061C, strain MRC1, hits give low values 0.977 | locus YCL069W, strain vba3, hits give low values 0.974 | locus YCR088W, strain abp1, hits give low values 0.984 | locus YDL005C, strain med2, hits give low values 0.982 | locus YDL035C, strain GPR1, hits give low values 1.02 | locus YDL040C, strain nat1, hits give low values 0.987 | locus YDL074C, strain BRE1, hits give low values 1 | locus YDL101C, strain DUN1, hits give low values 1.01 | locus YDL134C, strain PPH21, hits give low values 1.01 | locus YDL185W, strain tfp1, hits give low values 1.02 | locus YDL192W, strain arf1, hits give low values 1.01 | locus YDR001C, strain nth1, hits give low values 0.986 | locus YDR069C, strain doa4, hits give low values 0.999 | locus YDR101C, strain arx1, hits give low values 1.02 | locus YDR137W, strain rgp1, hits give low values 0.973 | locus YDR150W, strain NUM1, hits give low values 1 | locus YDR159W, strain sac3, hits give low values 1.01 | locus YDR162C, strain NBP2, hits give low values 1.01 | locus YDR195W, strain ref2 1 | locus YDR297W, strain sur2, hits give low values 0.985 | locus YDR318W, strain mcm21, hits give low values 1.02 | locus YDR334W, strain swr1, hits give low values 0.975 | locus YDR335W, strain msn5, hits give low values 0.988 | locus YDR388W, hits give low values 1.02 | locus YDR392W, strain spt3, hits give low values 0.869 | locus YDR502C, strain sam2, hits give low values 1.01 | locus YEL003W, strain gim4, hits give low values 0.995 | locus YEL037C, strain rad23, hits give low values 0.984 | locus YEL061C, strain CIN8 (second series), hits give low values 0.985 | locus YEL061C, strain CIN8, hits give low values 1.01 | locus YER015W, strain faa2, hits give low values 0.98 | locus YER016W, strain bim1, hits give low values 0.975 | locus YER110C, hits give low values 1.03 | locus YER111C, strain swi4, hits give low values 0.973 | locus YER155C, strain BEM2 (second series), hits give low values 1.01 | locus YER155C, strain BEM2, hits give low values 0.996 | locus YER167W, strain BCK2, hits give low values 1.01 | locus YFR010W, strain ubp6, hits give low values 0.988 | locus YGL078C, strain dbp3, hits give low values 1.02 | locus YGL086W, strain mad1, hits give low values 1 | locus YGL167C, strain pmr1, hits give low values 0.981 | locus YGL173C, strain kem1, hits give low values 0.979 | locus YGL227W, strain vid30, hits give low values 0.978 | locus YGL240W, strain doc1, hits give low values 1.02 | locus YGL248W, strain PDE1, hits give low values 1.01 | locus YGL253W, strain hxk2, hits give low values 0.996 | locus YGR135W, strain pre9, hits give low values 1.03 | locus YGR229C, strain SMI1, hits give low values 1.01 | locus YGR252W, strain gcn5, hits give low values 1.04 | locus YHR013C, strain ard1, hits give low values 0.973 | locus YHR027C, strain rpn1, hits give low values 0.979 | locus YHR030C, strain SLT2, hits give low values 1 and 1.02 | locus YHR079C, strain IRE1 (second series), hits give low values 1.02 | locus YHR079C, strain IRE1, hits give low values 1.03 | locus YHR094C, strain hxt1, hits give low values 1.02 | locus YHR129C, strain ARP1, hits give low values 1 | locus YHR142W, strain chs7, hits give low values 0.944 | locus YHR200W, strain rpn10, hits give low values 1.02 | locus YIL066C, strain RNR3, hits give low values 1.02 | locus YIL073C, strain SPO22, hits give low values 1.06 | locus YIL125W, strain kgd1, hits give low values 1.02 | locus YIR030C, strain dcg1, hits give low values 1.02 | locus YJL092W, strain hpr5, hits give low values 0.985 | locus YJL095W, strain BCK1 (second series), hits give low values 0.979 | locus YJL095W, strain BCK1, hits give low values 1 and 1.03 | locus YJL115W, strain asf1, hits give low values 0.985 | locus YJL129C, strain trk1, hits give low values 0.949 | locus YJL134W, strain LCB3, hits give low values 1.01 | locus YJL154C, strain vps35, hits give low values 0.97 | locus YJL164C, strain tpk1, hits give low values 0.968 | locus YJL166W, strain qcr8, hits give low values 1.01 | locus YJL168C, strain set2, hits give low values 1.03 | locus YJL187C, strain SWE1 (second series), hits give low values 1 | locus YJL187C, strain SWE1, hits give low values 0.992 | locus YJR043C, strain POL32, hits give low values 1.01
